This note sets out measurements from PubChem BioAssay.

Assay [1] relates to XIP peptide (Xip251-270) binding. Description: small-molecule binders of XIP peptide, primary screen, biochemical, small-molecule microarray, fluorescence 635/667 nm, 0.1 µg/mL protein (AID 1182). Particulars: fluorescent protein binding, 635 nm, higher = more signal, called active from +8 up or from −8 down.
A further assay has as its system XIP peptide (Xip251-270). Description: small-molecule binders of XIP peptide, primary screen, biochemical, small-molecule microarray, fluorescence 635/667 nm, 0.5 µg/mL protein (AID 1183). Particulars: small-molecule microarray binding, fluorescence 635 nm; higher = more signal.
Assay [2] is described as follows: Plasmodium falciparum growth inhibition, primary screen, strain 3D7, DAPI fluorescence, 100 nL (AID 1184).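 Also: parasites grown inside human red blood cells in medium with human serum.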 Particulars: P. falciparum 3D7 growth, 3 d, higher = more signal.
Assay [3] addresses Homeobox protein Hox-A13 (Mus musculus) (UniProt Q62424). Description: inhibitors of HoxA13-DNA binding, primary screen, biochemical, fluorescence polarization, labeled oligonucleotide (AID 1185). The conditions noted are these: 15 min, higher = more signal, called active from +8 up or from −8 down. (Fluorescence polarisation rises when a labelled molecule tumbles more slowly, as on binding a larger partner.)

Assay [4] can be described thus: inhibitors of hydroxyurea-induced Chk1 phosphorylation, primary screen, imaging, HeLa, phospho-Chk1 antibody, percent positive cells (AID 1186). The conditions noted are these: hydroxyurea-induced phospho-Chk1 immunofluorescence imaging, higher = more signal.
The nature of assay [5]: inhibitors of hydroxyurea-induced Chk1 phosphorylation, primary screen, imaging, HeLa, phospho-Chk1 nuclear intensity (AID 1187). The conditions noted are these: hydroxyurea-induced phospho-Chk1 immunofluorescence imaging, higher = more signal.

Activity calls are given as the source filed them. Unless noted, no rule for the calls is given here.

Chain of Homeobox protein Hox-A13 (Mus musculus) (Q62424 whole entry, looked up): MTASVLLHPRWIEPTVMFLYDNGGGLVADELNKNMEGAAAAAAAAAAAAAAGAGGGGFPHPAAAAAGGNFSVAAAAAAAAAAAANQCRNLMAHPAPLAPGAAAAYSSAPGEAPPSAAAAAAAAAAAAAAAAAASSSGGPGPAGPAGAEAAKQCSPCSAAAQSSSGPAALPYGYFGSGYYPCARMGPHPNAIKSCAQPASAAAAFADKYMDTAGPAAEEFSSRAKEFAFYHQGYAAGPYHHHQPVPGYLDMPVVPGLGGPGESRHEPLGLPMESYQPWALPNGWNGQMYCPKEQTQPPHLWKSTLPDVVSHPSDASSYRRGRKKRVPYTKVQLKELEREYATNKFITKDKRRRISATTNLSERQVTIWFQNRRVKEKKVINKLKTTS

Regarding `N#Cc1ccc(NN2C(C(O)c3ccccc3)C=CC3C(=O)N(c4ccccc4)C(=O)C32)cc1` (stereo unspecified), the composite z-score in assay [1] is 0.283 (inactive); in the assay with XIP peptide (Xip251-270) it was 0.026. Moreover, the z-score in assay [2] was 0.635; in assay [3] it was -2.61 (inactive); in assay [4], 0.422 (inactive); in assay [5] it was 0.691 (inactive).

Regarding `CCC[C@@H]1C[C@@]1(CCC)[C@@H](NC(=O)c1ccco1)c1ccc(Cl)cc1`, the values for the composite z-score (in assay [1]; with XIP peptide (Xip251-270)) were 0.0025 (inactive) and -0.835, respectively. Further, the z-score is -1.21 in assay [2], -0.61 (inactive) in assay [3], 0.348 (inactive) in assay [4] and 0.241 (inactive) in assay [5].

Consider `C[N+](C)(C)CCCCNC(=O)[C@H]1C[C@H]2C(=O)NCC(=O)N2[C@H]1c1ccc(O)cc1`, for which the composite z-score in assay [1] is 0.696 (inactive); in the assay on XIP peptide (Xip251-270) it was 0.922. Besides, the z-score in assay [2] is 0.258; in assay [3], -0.735 (inactive); in assay [4] it was -1.02 (inactive); in assay [5] it was -0.701 (inactive).

As to `C=CCOC(=O)[C@H]1[C@@H]2C(=O)O[C@@H](c3ccccc3)[C@@H](c3ccccc3)N2[C@@H](c2ccc(OCCOC(=O)[C@H]3C[C@H]4C(=O)N[C@@H](CCCCN(C)C)C(=O)N4[C@H]3c3ccc(O)cc3)cc2)[C@]12C(=O)Nc1ccccc12`, the composite z-score in assay [1] was 0.275 (inactive); in the assay on XIP peptide (Xip251-270), 0.582. For the same compound, the z-score in assay [2] was -0.216; in assay [3], 4.13 (inactive); in assay [4], -0.685 (inactive); in assay [5], -0.308 (inactive).

Turning to `C=CCN1C(=O)[C@@]2(O[C@@H](CCn3cc([C@H](O)c4ccccc4)nn3)[C@H]([Si](C)(C)c3ccc(OC)cc3)[C@H]2C)c2cc(NC(=O)c3ccc(OC)cc3)ccc21`, the results for the composite z-score (in assay [1]; with XIP peptide (Xip251-270)) were 0.593 (inactive) and 0.189, respectively. The z-score is -2.7 in assay [2], -4.41 (inactive) in assay [3], 0.24 (inactive) in assay [4] and -0.338 (inactive) in assay [5].

As to `COC(=O)C(CC#Cc1ccc2c(c1)[C@]1(C(=O)N2)[C@H](c2ccc(O)cc2)N2[C@H](c3ccccc3)[C@H](c3ccccc3)OC(=O)[C@H]2[C@@H]1C(N)=O)C(=O)OC`, the composite z-score in assay [1] was -0.609 (inactive); in the assay with XIP peptide (Xip251-270) it was -2.27. The z-score was 0.38 in assay [2], 0.452 (inactive) in assay [3], -0.174 (inactive) in assay [4] and -0.279 (inactive) in assay [5].

As to `COCCOC(=O)N1C(=O)[C@@]2(c3cc(C#CCNC(N)=O)ccc31)[C@H](C(=O)N1CCCCCCC1)[C@H]1C(=O)O[C@H](c3ccccc3)[C@H](c3ccccc3)N1[C@@H]2c1ccc(OCCO)cc1`, the composite z-score is 0.0447 (inactive) in assay [1] and 0.28 in the assay on XIP peptide (Xip251-270). For the same compound, the z-score in assay [2] is -1.77; in assay [3] it was -15.8 (active); in assay [4], -0.0977 (inactive); in assay [5], -0.64 (inactive).

Turning to `CC(C)C[C@@H]1NC(=O)[C@@]23C(=O)N[C@@H](Cc4ccccc4)C2[C@H](C)[C@@]2(C)O[C@H]2C3/C=C/C/C=C\CNC(=O)[C@@H]2CCCN2C1=O` (stereo partly specified), the composite z-score in assay [1] was -0.0982 (inactive); with XIP peptide (Xip251-270), -0.791. For the same compound, the z-score in assay [2] was 0.817; in assay [3] it was -6.29 (inactive); in assay [4] it was -0.118 (inactive); in assay [5], 0.275 (inactive).

As to `Cc1ccc(-c2cccc(=O)o2)cc1`, the values for the composite z-score (in assay [1]; in the assay with XIP peptide (Xip251-270)) were -0.0449 (inactive) and -0.776, respectively. Further, the z-score in assay [2] is 0.842; in assay [3] it was -1.28 (inactive); in assay [4] it was 0.45 (inactive); in assay [5], -0.203 (inactive).

For the compound `CCOC(=O)C1=CC[C@@H](c2cccc(Br)c2)N(S(=O)(=O)c2ccc(C)cc2)[C@H]1c1ccc([N+](=O)[O-])cc1`, the composite z-score is 0.422 (inactive) in assay [1] and 0.707 with XIP peptide (Xip251-270). Besides, the z-score in assay [2] is -1.92; in assay [3], 4.18 (inactive); in assay [4] it was 0.476 (inactive); in assay [5] it was 0.508 (inactive).

On to `COC(=O)[C@@]1(Cc2ccccc2)[C@H]2c3cc(C(=O)N4CCCC4)n(Cc4ccccc4)c3C[C@H]2CN1C(=O)c1ccccc1`, for which the composite z-score was 3.1 (inactive) in assay [1] and -0.179 with XIP peptide (Xip251-270). Besides, the z-score in assay [2] is -1.12; in assay [3] it was -4.13 (inactive); in assay [4], 0.234 (inactive); in assay [5], 0.167 (inactive).

Consider `COC(=O)c1ccc(OC)c(/C=C\CC(CCc2ccccc2)OC(C)=O)c1` (stereo unspecified), for which the composite z-score in assay [1] is -0.521 (inactive); in the assay with XIP peptide (Xip251-270), -0.187. Also, the z-score was 0.522 in assay [2], -1.15 (inactive) in assay [3], 0.177 (inactive) in assay [4] and 0.453 (inactive) in assay [5].

Consider `CN(C)C(=O)[C@@]1(Cc2ccccc2N=[N+]=[N-])N=C(c2ccc(OCCCO)cc2)O[C@H]1c1ccccc1N=[N+]=[N-]`, for which the composite z-score was 0.976 (inactive) in assay [1] and 0.596 with XIP peptide (Xip251-270). For the same compound, the z-score is -2.32 in assay [2], -4.6 (inactive) in assay [3], 0.0092 (inactive) in assay [4] and 0.398 (inactive) in assay [5].

As for `COCCOC(=O)N1C(=O)[C@@]2(c3cc(C#CCCO)ccc31)[C@H](c1ccc(OCCO)cc1)N1[C@H](c3ccccc3)[C@H](c3ccccc3)OC(=O)[C@H]1[C@@H]2C(=O)N1CCc2cc(OC)c(OC)cc2C1`, the composite z-score is 0.311 (inactive) in assay [1] and 0.736 in the assay with XIP peptide (Xip251-270). Besides, the z-score in assay [2] was -1.87; in assay [3], 2.71 (inactive); in assay [4], -0.209 (inactive); in assay [5], 0.0256 (inactive).

Regarding `COC(=O)[C@@]1(Cc2ccc(OC)cc2)[C@H]2c3cc(C(=O)N4CCCC4)n(CCc4ccc(O)c(OC)c4)c3C[C@H]2CN1C(=O)c1ccccc1`, the composite z-score in assay [1] is 0.739 (inactive); in the assay on XIP peptide (Xip251-270) it was -0.506. In addition, the z-score in assay [2] is -0.37; in assay [3] it was -4.35 (inactive); in assay [4], 0.219 (inactive); in assay [5] it was 0.0055 (inactive).

For the compound `COc1cc(C(O)C2C=CC3C(=O)NC(=O)C3N2Nc2ccc(Cl)cc2Cl)cc(OC)c1OC` (stereo unspecified), the values for the composite z-score (in assay [1]; in the assay on XIP peptide (Xip251-270)) were 0.587 (inactive) and 0.619, respectively. Also, the z-score in assay [2] is -0.395; in assay [3] it was -6.07 (inactive); in assay [4] it was 0.136 (inactive); in assay [5], 0.148 (inactive).
